Experimental data published in the supplement of paper PMC10849652.
About 7,900 targets were measured; listed, in parts, are those with a hit and a random draw of the rest. About 0.6% of all pairs of compound and target were hits.

Compound: CN1C2=C(C3=C1C(=O)N(N=C3)CC4=CC(=CC=C4)N)SC(=C2)S(=O)C
Assay: log2 fold change, soluble protein after heating vs DMSO (PISA); higher = thermal stabilisation; K562 cells, 10 uM, 30 min; active = over 0.2 and 3.5 SD of the protein, either way, in both replicates (recomputed)
How it was run: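 K562 cells (2×10^6 cells/mL) were treated with 10 μM compound for 30 min, and aliquots were heated for 3 min over 48°C-58°C. Pooled aliquots were extracted in PBS with 0.5% NP-40 at 4°C, and the supernatant after 21,000xg for 90 min was measured by TMTpro 16plex LC-MS/MS with channel sums equalised. Reported thermal stability, relative to control samples and from duplicates, is a log2 fold change.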

Chain of UniProt Q9NWU1 (Q9NWU1 whole entry, looked up): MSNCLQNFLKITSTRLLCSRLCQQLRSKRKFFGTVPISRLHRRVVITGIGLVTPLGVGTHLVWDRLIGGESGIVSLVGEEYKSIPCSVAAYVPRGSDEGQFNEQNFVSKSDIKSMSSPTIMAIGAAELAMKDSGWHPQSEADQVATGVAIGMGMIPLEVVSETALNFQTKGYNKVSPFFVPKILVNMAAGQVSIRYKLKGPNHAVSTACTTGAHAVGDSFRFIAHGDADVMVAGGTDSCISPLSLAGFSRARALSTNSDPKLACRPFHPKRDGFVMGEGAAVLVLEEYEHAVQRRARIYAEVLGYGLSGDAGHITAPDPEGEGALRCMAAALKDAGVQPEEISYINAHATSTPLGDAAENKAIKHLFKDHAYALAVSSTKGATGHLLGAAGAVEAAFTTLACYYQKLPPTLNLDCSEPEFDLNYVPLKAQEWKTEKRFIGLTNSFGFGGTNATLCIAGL
Chain of UniProt O00567 (O00567 whole entry, looked up): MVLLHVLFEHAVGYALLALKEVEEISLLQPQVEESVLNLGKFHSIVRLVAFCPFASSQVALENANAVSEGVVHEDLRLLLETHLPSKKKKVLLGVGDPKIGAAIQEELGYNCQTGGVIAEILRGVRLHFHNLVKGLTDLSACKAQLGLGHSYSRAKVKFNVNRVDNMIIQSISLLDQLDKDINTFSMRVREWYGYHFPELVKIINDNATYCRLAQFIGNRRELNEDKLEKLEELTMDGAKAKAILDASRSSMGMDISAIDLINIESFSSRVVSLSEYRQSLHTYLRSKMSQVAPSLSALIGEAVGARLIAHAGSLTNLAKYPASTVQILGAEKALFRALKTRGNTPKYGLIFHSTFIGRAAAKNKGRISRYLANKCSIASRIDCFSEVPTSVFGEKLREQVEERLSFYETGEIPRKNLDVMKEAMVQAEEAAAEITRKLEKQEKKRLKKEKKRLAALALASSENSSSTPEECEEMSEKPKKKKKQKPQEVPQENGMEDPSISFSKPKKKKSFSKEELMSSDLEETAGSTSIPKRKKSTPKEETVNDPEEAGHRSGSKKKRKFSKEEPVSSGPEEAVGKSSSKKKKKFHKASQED
Chain of UniProt Q9H3P2 (Q9H3P2 whole entry, looked up): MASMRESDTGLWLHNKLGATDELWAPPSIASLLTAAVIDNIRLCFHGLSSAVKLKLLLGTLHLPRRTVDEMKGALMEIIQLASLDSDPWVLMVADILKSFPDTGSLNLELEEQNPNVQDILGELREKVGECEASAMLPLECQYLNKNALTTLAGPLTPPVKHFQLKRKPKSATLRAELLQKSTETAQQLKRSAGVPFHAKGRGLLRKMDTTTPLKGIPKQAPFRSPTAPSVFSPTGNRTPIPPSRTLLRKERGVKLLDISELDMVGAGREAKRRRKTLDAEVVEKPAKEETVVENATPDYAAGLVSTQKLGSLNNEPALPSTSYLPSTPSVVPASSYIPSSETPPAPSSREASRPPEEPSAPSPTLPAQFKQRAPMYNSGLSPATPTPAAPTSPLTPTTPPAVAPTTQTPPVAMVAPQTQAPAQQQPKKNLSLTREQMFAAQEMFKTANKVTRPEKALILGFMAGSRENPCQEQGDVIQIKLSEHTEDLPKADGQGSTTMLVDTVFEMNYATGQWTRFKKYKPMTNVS
Chain of UniProt O00217 (O00217 whole entry, looked up): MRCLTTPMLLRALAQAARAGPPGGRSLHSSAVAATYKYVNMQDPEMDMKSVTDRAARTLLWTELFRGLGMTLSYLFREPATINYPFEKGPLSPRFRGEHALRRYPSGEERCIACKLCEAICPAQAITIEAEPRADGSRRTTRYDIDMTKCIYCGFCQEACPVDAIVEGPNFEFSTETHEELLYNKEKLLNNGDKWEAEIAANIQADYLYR
Chain of UniProt P00846 (P00846 whole entry, looked up): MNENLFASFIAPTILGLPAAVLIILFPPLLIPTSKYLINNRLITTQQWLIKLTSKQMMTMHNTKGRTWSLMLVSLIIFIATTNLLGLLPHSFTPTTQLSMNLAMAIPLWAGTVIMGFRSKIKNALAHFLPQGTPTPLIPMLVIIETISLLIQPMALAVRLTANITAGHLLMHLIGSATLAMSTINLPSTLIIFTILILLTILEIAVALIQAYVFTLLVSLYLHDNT
Chain of UniProt O15460 (O15460 whole entry, looked up): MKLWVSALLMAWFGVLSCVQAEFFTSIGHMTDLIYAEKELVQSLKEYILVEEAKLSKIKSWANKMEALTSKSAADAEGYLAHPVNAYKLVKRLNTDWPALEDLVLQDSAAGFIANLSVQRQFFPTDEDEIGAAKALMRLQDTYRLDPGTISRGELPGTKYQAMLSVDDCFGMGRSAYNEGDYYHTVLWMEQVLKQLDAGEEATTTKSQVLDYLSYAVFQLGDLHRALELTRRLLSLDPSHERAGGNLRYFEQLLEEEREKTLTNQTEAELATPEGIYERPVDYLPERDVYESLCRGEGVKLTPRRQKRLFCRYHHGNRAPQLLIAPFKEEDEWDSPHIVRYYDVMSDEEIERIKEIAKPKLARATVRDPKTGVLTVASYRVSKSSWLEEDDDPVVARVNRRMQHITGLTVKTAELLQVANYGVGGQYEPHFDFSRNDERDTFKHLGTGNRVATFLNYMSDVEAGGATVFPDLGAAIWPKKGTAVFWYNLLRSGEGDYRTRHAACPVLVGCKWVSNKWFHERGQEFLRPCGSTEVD
Chain of UniProt Q86WC4 (Q86WC4 whole entry, looked up): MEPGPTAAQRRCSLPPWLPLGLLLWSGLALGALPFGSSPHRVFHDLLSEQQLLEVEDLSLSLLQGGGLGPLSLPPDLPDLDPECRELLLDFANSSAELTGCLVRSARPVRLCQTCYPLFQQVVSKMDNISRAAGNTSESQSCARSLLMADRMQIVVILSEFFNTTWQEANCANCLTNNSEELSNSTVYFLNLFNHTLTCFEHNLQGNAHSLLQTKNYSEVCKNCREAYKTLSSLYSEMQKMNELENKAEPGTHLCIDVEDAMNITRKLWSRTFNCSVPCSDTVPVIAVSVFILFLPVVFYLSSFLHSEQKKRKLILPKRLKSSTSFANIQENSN
Chain of UniProt P68402 (P68402 whole entry, looked up): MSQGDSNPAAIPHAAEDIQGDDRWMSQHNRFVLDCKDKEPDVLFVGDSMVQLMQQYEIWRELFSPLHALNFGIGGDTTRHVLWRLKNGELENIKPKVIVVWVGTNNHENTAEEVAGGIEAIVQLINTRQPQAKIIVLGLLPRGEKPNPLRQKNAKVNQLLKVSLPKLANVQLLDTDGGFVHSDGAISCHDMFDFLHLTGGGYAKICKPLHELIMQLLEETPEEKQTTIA
Chain of UniProt Q9NRP0 (Q9NRP0 whole entry, looked up): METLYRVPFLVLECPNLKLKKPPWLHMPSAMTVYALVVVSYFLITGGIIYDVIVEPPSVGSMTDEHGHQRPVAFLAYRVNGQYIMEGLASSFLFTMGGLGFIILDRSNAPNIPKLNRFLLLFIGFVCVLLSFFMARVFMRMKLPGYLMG
Chain of UniProt Q8WV92 (Q8WV92 whole entry, looked up): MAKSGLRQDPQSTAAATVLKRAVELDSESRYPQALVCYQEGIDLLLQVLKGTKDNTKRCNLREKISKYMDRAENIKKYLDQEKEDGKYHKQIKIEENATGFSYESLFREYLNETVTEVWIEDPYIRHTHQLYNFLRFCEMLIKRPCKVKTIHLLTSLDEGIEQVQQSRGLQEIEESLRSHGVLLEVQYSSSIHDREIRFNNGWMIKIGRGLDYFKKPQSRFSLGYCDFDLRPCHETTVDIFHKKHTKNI
Chain of UniProt Q12968 (Q12968 whole entry, looked up): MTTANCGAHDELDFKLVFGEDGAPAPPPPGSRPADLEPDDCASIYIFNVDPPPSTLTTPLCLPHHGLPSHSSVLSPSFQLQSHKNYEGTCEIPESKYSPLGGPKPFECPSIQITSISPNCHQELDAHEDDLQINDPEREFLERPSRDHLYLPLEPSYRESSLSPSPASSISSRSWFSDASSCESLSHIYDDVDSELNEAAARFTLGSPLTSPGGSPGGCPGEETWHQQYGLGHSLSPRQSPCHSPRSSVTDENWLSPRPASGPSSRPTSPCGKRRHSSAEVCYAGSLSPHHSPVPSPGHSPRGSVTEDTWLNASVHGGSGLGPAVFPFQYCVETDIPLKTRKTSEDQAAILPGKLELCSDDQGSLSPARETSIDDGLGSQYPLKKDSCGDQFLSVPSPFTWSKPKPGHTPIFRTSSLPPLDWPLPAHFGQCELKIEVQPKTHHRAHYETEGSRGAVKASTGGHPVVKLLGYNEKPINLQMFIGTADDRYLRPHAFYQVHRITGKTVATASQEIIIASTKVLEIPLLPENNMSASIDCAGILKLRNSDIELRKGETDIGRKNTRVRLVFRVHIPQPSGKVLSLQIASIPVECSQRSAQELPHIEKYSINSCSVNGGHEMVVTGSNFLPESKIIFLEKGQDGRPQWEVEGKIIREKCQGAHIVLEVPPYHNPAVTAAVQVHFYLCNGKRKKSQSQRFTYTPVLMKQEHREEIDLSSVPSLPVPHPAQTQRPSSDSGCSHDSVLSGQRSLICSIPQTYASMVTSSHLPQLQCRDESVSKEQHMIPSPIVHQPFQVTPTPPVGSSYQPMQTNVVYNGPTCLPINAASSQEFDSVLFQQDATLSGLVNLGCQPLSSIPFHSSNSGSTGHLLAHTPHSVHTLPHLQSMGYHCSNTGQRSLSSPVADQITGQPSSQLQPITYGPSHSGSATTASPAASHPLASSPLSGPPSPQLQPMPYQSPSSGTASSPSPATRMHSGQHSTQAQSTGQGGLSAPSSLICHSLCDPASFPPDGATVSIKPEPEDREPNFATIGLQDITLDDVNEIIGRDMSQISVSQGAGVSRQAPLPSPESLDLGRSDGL
Chain of UniProt P49914 (P49914 whole entry, looked up): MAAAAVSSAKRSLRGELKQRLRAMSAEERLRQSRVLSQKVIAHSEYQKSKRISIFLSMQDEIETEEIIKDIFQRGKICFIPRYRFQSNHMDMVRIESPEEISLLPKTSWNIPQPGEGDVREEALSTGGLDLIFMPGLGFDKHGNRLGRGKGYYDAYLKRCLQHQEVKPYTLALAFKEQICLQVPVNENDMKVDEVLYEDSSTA

log2 fold change, inactive:
NELFB isoform 2 (UniProt Q8WX92) -0.02
MRPL50 (UniProt Q8N5N7) -0.043
MRPL46 (UniProt Q9H2W6) 0.061
NOP56 (UniProt O00567) 0.299
MTHFS (UniProt P49914) -0.022
MKNK1 (UniProt Q9BUB5) -0.095
NMNAT1 (UniProt Q9HAN9) 0.228
MT-ATP6 (UniProt P00846) -0.239
NFATC3 (UniProt Q12968) 0.036
NELFA (UniProt Q9H3P2) -0.051
OSTM1 (UniProt Q86WC4) 0.035
NDUFS8 (UniProt O00217) -0.069
MITD1 (UniProt Q8WV92) 0.079
NFX1 (UniProt Q12986) 0.128
NBN (UniProt O60934) -0.043
NDUFS7 (UniProt O75251) -0.029
NA, A0A096LPI6 -0.03
NSMCE2 (UniProt Q96MF7) 0.059
NIPSNAP2 (UniProt O75323) -0.083
MRPS10 (UniProt P82664) 0.066
NNT (UniProt Q13423) -0.097
NEU1 (UniProt Q99519) 0.015
NOL11 (UniProt Q9H8H0) -0.028
MRPS25 (UniProt P82663) 0.074
MRPS5 (UniProt P82675) 0.032
NMT2 (UniProt O60551) 0.002
NEDD4L (UniProt Q96PU5) 0.039
NR2C2 isoform 2 (UniProt P49116) 0.036
P4HA2 (UniProt O15460) 0.112
OSTC (UniProt Q9NRP0) -0.129
NFATC2 (UniProt Q13469) 0.039
PAFAH1B2 (UniProt P68402) -0.037
NA, A0A0B4J2A0 -0.078
OXSM (UniProt Q9NWU1) -0.025
NDUFA12 (UniProt Q9UI09) -0.054
NOP58 (UniProt Q9Y2X3) 0.234
MSTO1 (UniProt Q9BUK6) -0.057
MRPS27 isoform 2 (UniProt Q92552) 0.047
MYL12B (UniProt O14950) -0.078
